Laboratory results: PubChem BioAssay AID720700 (The Scripps Research Institute Molecular Screening Center, 2013)
The campaign covered roughly 370,000 compounds. About 3,100 (0.84%) were called active. Many of the other results were omitted from the sample, so actives are more common in it than they were. A number with no mark means an inactive call. Rule as the data show it: active = inhibition above about 9.5%; inactive = the rest.

The compounds below were run against 1-phosphatidylinositol 4,5-bisphosphate phosphodiesterase gamma-1 (Homo sapiens) (UniProt P19174) (assay: blockers of human PLCG1 activity – biochemical, fluorescence, purified enzyme, primary screen (AID 720700)). Settings: purified PLC-gamma1, fluorogenic substrate, at 12.2 µM, stronger effect = higher value.
Chain of 1-phosphatidylinositol 4,5-bisphosphate phosphodiesterase gamma-1 (Homo sapiens) (P19174 whole entry, looked up): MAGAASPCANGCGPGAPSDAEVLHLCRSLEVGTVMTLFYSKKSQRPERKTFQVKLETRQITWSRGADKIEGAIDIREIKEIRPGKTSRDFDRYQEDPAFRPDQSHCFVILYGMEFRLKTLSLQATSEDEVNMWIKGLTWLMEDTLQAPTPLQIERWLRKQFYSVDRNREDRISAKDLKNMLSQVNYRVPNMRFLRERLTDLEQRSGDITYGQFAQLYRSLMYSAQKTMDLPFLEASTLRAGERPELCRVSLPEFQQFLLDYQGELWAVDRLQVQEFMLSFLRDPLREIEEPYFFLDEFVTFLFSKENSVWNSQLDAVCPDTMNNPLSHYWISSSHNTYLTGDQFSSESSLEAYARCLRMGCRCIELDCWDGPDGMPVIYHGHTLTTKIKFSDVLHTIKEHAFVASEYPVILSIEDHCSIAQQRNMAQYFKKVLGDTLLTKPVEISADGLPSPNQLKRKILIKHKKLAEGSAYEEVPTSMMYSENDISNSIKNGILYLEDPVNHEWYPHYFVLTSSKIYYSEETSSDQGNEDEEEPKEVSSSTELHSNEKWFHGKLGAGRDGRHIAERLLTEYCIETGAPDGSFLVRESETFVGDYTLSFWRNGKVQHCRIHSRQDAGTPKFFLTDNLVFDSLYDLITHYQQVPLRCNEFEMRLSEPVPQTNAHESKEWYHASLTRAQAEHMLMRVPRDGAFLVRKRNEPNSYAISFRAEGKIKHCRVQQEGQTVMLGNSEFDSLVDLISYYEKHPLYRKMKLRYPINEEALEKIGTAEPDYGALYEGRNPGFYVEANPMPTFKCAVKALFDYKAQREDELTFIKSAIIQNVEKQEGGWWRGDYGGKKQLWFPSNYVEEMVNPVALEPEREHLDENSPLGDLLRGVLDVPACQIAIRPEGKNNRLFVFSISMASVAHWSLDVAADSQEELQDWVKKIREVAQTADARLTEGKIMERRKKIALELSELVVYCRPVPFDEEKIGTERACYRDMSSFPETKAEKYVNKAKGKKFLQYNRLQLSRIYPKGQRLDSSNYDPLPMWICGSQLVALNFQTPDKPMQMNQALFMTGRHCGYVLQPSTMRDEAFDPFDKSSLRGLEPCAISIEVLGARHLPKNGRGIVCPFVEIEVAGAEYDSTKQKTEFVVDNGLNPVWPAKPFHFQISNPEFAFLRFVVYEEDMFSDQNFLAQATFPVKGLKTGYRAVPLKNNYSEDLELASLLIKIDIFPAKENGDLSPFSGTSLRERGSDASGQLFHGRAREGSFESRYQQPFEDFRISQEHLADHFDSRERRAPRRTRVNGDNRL
COc1ccc(N2CCN(CCNS(=O)(=O)c3ccc([N+](=O)[O-])cc3)CC2)cc1 was tested, and the inhibition was -0.14%.
CC(=O)c1ccc(N2CCN(CC(=O)Nc3ccccc3N3CCOCC3)CC2)cc1 gave an inhibition of -2.41%.
In the case of CCOc1cc2[nH]c(=S)n(Cc3ccc(C(=O)N4CCN(C)CC4)cc3)c(=O)c2cc1OCC, the inhibition is reported as -0.53%.
Compound CN(C)/C=C(/C(=O)c1ccccc1Cl)S(C)(=O)=O has an inhibition of -0.96%.
In the case of O=C(OC12CCCN(C1)/C(=C/c1cccnc1)C2)C1CCCC1 (stereo not given), the inhibition is reported as 2.54%.
For O=S(=O)(c1ccc(F)cc1)N1CCN(C(=S)NC2CCCC2)CC1, the inhibition was 10.9% (active).
With O=C(c1ccc2c(c1)OCO2)N1CCNc2ccccc2C1 the inhibition was 9.9% (active).
Cc1ccc(-c2nnc(SCC(=O)Nc3ccc(Oc4ccccc4)cc3)n2Cc2ccco2)cc1 was tested, and the inhibition was -3.01%.
Compound CCC(CO)Nc1cccc2c1S(=O)(=O)N(Cc1cn(Cc3ccccc3C(F)(F)F)nn1)Cc1ccccc1O2 (stereo not given) has an inhibition of -5.47%.
In the case of CC1(C)CC(=O)C=C(NC2CC(C)(C)NC(C)(C)C2)C1, the inhibition is reported as 9.6% (active).
Work on COCCNc1nc(N)c([N+](=O)[O-])c(N2CCCCCC2)n1 yielded an inhibition of 7.3%.
Compound O=C(CSc1ncn[nH]1)Nc1nsc(-c2ccccc2)n1 has an inhibition of -3.65%.
For COc1ccc(C(C)=O)cc1COc1ccc(Cl)c(C)c1, the inhibition was 2.04%.
Cc1ccc(NC(=S)NNC(=O)CSc2nnc(SCc3ccccc3Cl)s2)cc1 gave an inhibition of -4.17%.
For CCOc1ccc(-n2c(SCC(=O)Nc3cc(C)c(NC(=O)c4ccccc4)cc3OC)nnc2-c2cccs2)cc1, the inhibition was -10.9%.
In the case of Cc1cc(=O)[nH]c(SCC(=O)Nc2ccc(Cl)cc2C)n1, the inhibition is reported as 3.72%.
In the case of COCCCn1c(SCC(=O)Nc2ccccc2)nnc1-c1ccncc1, the inhibition is reported as -0.81%.
COP(=O)(O)CNC(=O)OCc1ccccc1 was tested, and the inhibition was 2.2%.
O=c1c([N+](=O)[O-])cc(C(F)(F)F)cn1Cc1cccc(Cl)c1 was tested, and the inhibition was 11.6% (active).
For CCOC(=O)[C@]12CCCC=C1N(CCCOC)C(=O)[C@@H]2CC(=O)N1CCOCC1, the inhibition was 10.2% (active).
With CS(=O)(=O)c1ccc(Cl)c(NC(=O)COC(=O)c2cccc(S(=O)(=O)N3CCCC3)c2)c1 the inhibition was 1.69%.
COC(=O)[C@]12C[C@H](CC(=O)NCC34CC5CC(CC(C5)C3)C4)C(=O)N(Cc3ccc(Cl)cc3Cl)C1=C[C@H](COCc1ccccc1)O[C@@H]2C was tested, and the inhibition was -0.03%.
In the case of COc1ccc(/C(C)=N/N2CCOCC2)c(O)c1, the inhibition is reported as 15.9% (active).
COC(=O)[C@]12C[C@H](CC(=O)N3CCN(C(=O)C4CC4)CC3)C(=O)N(CCC3=CCCCC3)C1=C[C@H](C(C)C)O[C@@H]2C1CC1 showed an inhibition of -0.79%.
In the case of CN1[C@H](Cc2ccccc2)COc2cccc(N3CCSCC3)c2S1(=O)=O, the inhibition is reported as -5.49%.
